This is an account of results in PubChem BioAssay (NCI).

About 83,000 compounds went through this panel and 20% of them were active in at least one assay; those are over-represented in the sample as a whole.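 Method: cells in 96-well plates; compound added at one concentration; 48 h incubation; percent growth measured; values under 10 scored active.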 A number with no mark means an inactive call. The source made the active and inactive calls.

Among the test systems are SK-MEL-2 melanoma; EKVX NSCLC; SN12C renal; UO-31 renal; TK-10 renal; ACHN renal; CAKI-1 renal; A498 renal; CCRF-CEM leukemia; MOLT-4 leukemia.
Common to all, as to test: NCI-60 one-dose screen, 48 h (100 = growth as untreated, 0 = no growth, -100 = all killed)
Common to all, as to settings: 10 µM unless noted

As for `Cn1ncc2c(N)nc(Oc3ccccc3-c3ccccc3)nc21`, the growth in the assay on SK-MEL-2 melanoma is -4.9% (active); in the assay with EKVX NSCLC, 41.6%; with SN12C renal it was 43.3%; with UO-31 renal, 48.1%; in the assay with TK-10 renal, 65.1%; in the assay on ACHN renal it was 51.6%. The growth is 29% in the assay with CAKI-1 renal, 105% in the assay on A498 renal, 25.5% in the assay with CCRF-CEM leukemia and 8.1% (active) with MOLT-4 leukemia.
Take `C=CC[n+]1cccc2c3ccccc3ccc21`: the growth in the assay on SK-MEL-2 melanoma was 63.3%; in the assay on EKVX NSCLC, 23.7%; with SN12C renal it was 8.67% (active); in the assay on UO-31 renal, 56.5%; in the assay on TK-10 renal, 67.1%; in the assay with ACHN renal, 88%. Further, the growth was 60.6% in the assay with CAKI-1 renal, 48.6% in the assay on A498 renal, 47.3% with CCRF-CEM leukemia and 47.9% with MOLT-4 leukemia.
Consider `COc1ccc(-c2nc3ccc(-c4nnc(SCc5ccccc5)o4)cc3[nH]2)cc1`, for which the growth in the assay with SK-MEL-2 melanoma is 11%; with EKVX NSCLC, -0.06% (active); with SN12C renal, -66.3% (active); with UO-31 renal it was -44.2% (active); in the assay with TK-10 renal, -35.3% (active); with ACHN renal, -85.2% (active). The growth in the assay with CAKI-1 renal is -77.1% (active); in the assay on A498 renal, -36.2% (active); in the assay on CCRF-CEM leukemia, 13.9%; in the assay on MOLT-4 leukemia, 11.5%.
`N#C/C(=C1/C(=O)Nc2ccccc21)c1nnc(NC(=O)c2ccc(-n3c(=O)[nH]c4ccccc4c3=O)cc2)s1`: the growth is 57.7% with SK-MEL-2 melanoma; 38.9% in the assay with EKVX NSCLC; 33.1% in the assay on SN12C renal; 29.5% with UO-31 renal; 84.3% in the assay on TK-10 renal; 28.2% in the assay with ACHN renal. For the same compound, the growth in the assay with CAKI-1 renal was 49.2%; in the assay on A498 renal, 133%; with CCRF-CEM leukemia it was 7.74% (active); with MOLT-4 leukemia, 0.108% (active).
As to `COc1c2c(c(Br)c3c1C(CCc1ccccc1)N(C)CC3)OCO2` (stereo not given), the growth is 68.6% in the assay with SK-MEL-2 melanoma; 36.3% in the assay on EKVX NSCLC; 35% in the assay with SN12C renal; 35.9% in the assay with UO-31 renal; 70.9% with TK-10 renal; 30.3% with ACHN renal. Moreover, the growth in the assay on CAKI-1 renal is 36%; in the assay on A498 renal, 82%; with CCRF-CEM leukemia, 30.1%; with MOLT-4 leukemia, 25.3%.
For `COc1ccc(SC2c3cc(OC)ccc3Oc3nc(N)c(C#N)c(N)c32)cc1` (stereo not given), the growth with SK-MEL-2 melanoma was 94.5%; in the assay on EKVX NSCLC, 76.3%; in the assay with SN12C renal, 73.7%; in the assay on UO-31 renal, 39.7%; in the assay on TK-10 renal, 110%; in the assay with ACHN renal, 76.3%. Further, the growth is 79.1% in the assay on CAKI-1 renal, 107% in the assay on A498 renal, 4.16% (active) in the assay with CCRF-CEM leukemia and 55.4% in the assay with MOLT-4 leukemia.
With `COc1ccc(-c2cc(-c3cc(OC)c(OC)c(OC)c3)[nH]c(=O)c2C#N)cc1`, the growth is 97.8% with SK-MEL-2 melanoma; 65.6% in the assay on EKVX NSCLC; 8.1% (active) in the assay with SN12C renal; -24.9% (active) in the assay with UO-31 renal; 40.8% with TK-10 renal; -25.4% (active) with ACHN renal. Besides, the growth was 47% in the assay with CAKI-1 renal, -2.4% (active) in the assay on A498 renal, 76.7% in the assay with CCRF-CEM leukemia and 80.1% in the assay on MOLT-4 leukemia.
Take `COc1ccc(NC(=O)Cn2c(/C=C/c3ccc([N+](=O)[O-])cc3)nc3ccccc3c2=O)cc1`: the growth in the assay with SK-MEL-2 melanoma was 78.9%; in the assay on EKVX NSCLC it was 74.4%; in the assay with SN12C renal, 62.3%; in the assay on UO-31 renal, 22.9%; in the assay with TK-10 renal, 25.5%; in the assay on ACHN renal, 51.9%. For the same compound, the growth in the assay with CAKI-1 renal is 63.2%; in the assay with A498 renal, 85.8%; in the assay with CCRF-CEM leukemia, 103%; in the assay on MOLT-4 leukemia, 114%.
As to `Nc1cc2ccccc2c(=O)n1NC(=O)c1ccc(Br)cc1`, the growth in the assay on SK-MEL-2 melanoma is 108%; with EKVX NSCLC, 83.2%; with SN12C renal, 95.5%; with UO-31 renal, 74.9%; in the assay with TK-10 renal it was 116%; with ACHN renal, 104%. Also, the growth is 83.8% in the assay with CAKI-1 renal, 189% with A498 renal, 86.4% in the assay on CCRF-CEM leukemia and 90.8% with MOLT-4 leukemia.
In the case of `COc1cc(NC(=O)CSc2nnc(-c3ccc(-c4nc5ccc(Cl)cc5[nH]4)cc3)o2)cc(OC)c1OC`, the growth was 40.3% in the assay with SK-MEL-2 melanoma; 81.1% with EKVX NSCLC; 46.6% in the assay on SN12C renal; 64% in the assay on UO-31 renal; 93.9% in the assay with TK-10 renal; 74.9% in the assay with ACHN renal. The growth is 68.3% in the assay on CAKI-1 renal, 137% with A498 renal, 15% in the assay with CCRF-CEM leukemia and 34.2% in the assay on MOLT-4 leukemia.
As to `O=C(CSc1nnc(-c2ccc(-c3nc4ccc(Cl)cc4[nH]3)cc2)o1)Nc1ccccc1`, the growth in the assay on SK-MEL-2 melanoma is 54.5%; with EKVX NSCLC, 21.1%; with SN12C renal, 4.03% (active); with UO-31 renal, 60.6%; in the assay with TK-10 renal it was 114%; in the assay with ACHN renal, -56.4% (active). Moreover, the growth in the assay on CAKI-1 renal was -33.5% (active); in the assay on A498 renal, 130%; in the assay on CCRF-CEM leukemia, 41.5%; in the assay with MOLT-4 leukemia it was 10.7%.
For `Cc1ccc(C(=O)Nc2ccc(-n3ccnc3)c(C(F)(F)F)c2)cc1C#Cc1cnc2cccnn12`, the growth with SK-MEL-2 melanoma was -23.6% (active); in the assay on EKVX NSCLC it was 27.5%; with SN12C renal it was 14.4%; with UO-31 renal it was 5.87% (active); in the assay with TK-10 renal it was 23%; with ACHN renal it was 12.3%. Further, the growth was -4.4% (active) in the assay on CAKI-1 renal, -6.46% (active) with A498 renal, 22.9% with CCRF-CEM leukemia and -32.5% (active) with MOLT-4 leukemia.
With `Cc1ccc(S(=O)(=O)Nc2ccc(-c3ccc4c(c3)NC(=O)/C4=C\c3ccc[nH]3)cc2)cc1`, the growth in the assay with SK-MEL-2 melanoma is 105%; in the assay on EKVX NSCLC, 35.7%; in the assay on SN12C renal, 85.8%; in the assay with UO-31 renal, 93.9%; with TK-10 renal, 98.4%; in the assay on ACHN renal it was 93.5%. Moreover, the growth was 87.3% with CAKI-1 renal, 112% in the assay on A498 renal, 62.3% in the assay with CCRF-CEM leukemia and 68.1% in the assay with MOLT-4 leukemia.
